# Reference: PubChem BioAssay (NCATS)
# Values joined by “and” are separate entries in the source; they are usually repeats but may differ in a detail not shown here. Equal entries are not always repeated. Records with an inconclusive call do not appear. Where a call stands in place of a potency, no number is given. A number with no mark means an inactive call. Active and inactive are the calls of the source. The call rests on the fitted dose curve; in most records, active means well fitted inhibition curve with a large enough effect; inconclusive means small, poorly fitted or top-dose-only effect; inactive means flat fitted curve, though single readings scatter.
# Assays:
# PC15 = assay: qHTS profiling for inhibitors of Plasmodium falciparum proliferation (AID 504749); settings: P. falciparum in erythrocytes, SYBR Green DNA, 72 h; series mostly up to 28.7 µM
# In short: (§1)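 In a 72 h erythrocytic culture (37 C, humidified, 5% CO2) at 2.5% hematocrit and 0.3% starting parasitemia, compounds were tested; SYBR Green I in detergent lysis buffer stained parasite DNA overnight.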
# PC26 = assay: as above; settings: P. falciparum in erythrocytes, SYBR Green DNA, 72 h; series mostly up to 28.7 µM
# In short: as §1
# PC49 = assay: as above; settings: P. falciparum in erythrocytes, SYBR Green DNA, 72 h; series mostly up to 28.7 µM
# In short: as §1
# SC27B = assay: as above; settings: P. falciparum in erythrocytes, SYBR Green DNA, 72 h; series mostly up to 28.7 µM
# In short: as §1
# TAB109 = assay: as above; settings: P. falciparum in erythrocytes, SYBR Green DNA, 72 h; series mostly up to 28.7 µM
# In short: as §1
# TAB113 = assay: as above; settings: P. falciparum in erythrocytes, SYBR Green DNA, 72 h; series mostly up to 28.7 µM
# In short: as §1
# TAB165 = assay: as above; settings: P. falciparum in erythrocytes, SYBR Green DNA, 72 h; series mostly up to 28.7 µM
# In short: as §1
# CRL-7250 [1] = assay: Cytotoxic Profiling of Annotated Libraries Using Quantitative High-Throughput Screening (AID 1296008); settings: Five cell lines viability, CellTiter-Glo ATP luminescence, 48-72 h; max response: active compounds read low
# In short: (§2)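 Cytotoxicity was measured as CellTiter-Glo ATP luminescence, read after 10 min at room temperature. Compound treatment of the cells lasted 48 or 72 hr at 37 degrees Celsius in a qHTS format.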
# HEK293 = assay: as above; settings: Five cell lines viability, CellTiter-Glo ATP luminescence, 48-72 h; max response: active compounds read low
# In short: as §2
# HaCat [2] = assay: as above; settings: Five cell lines viability, CellTiter-Glo ATP luminescence, 48-72 h; max response: active compounds read low
# In short: as §2
# KB-3-1 = assay: as above; settings: Five cell lines viability, CellTiter-Glo ATP luminescence, 48-72 h; max response: active compounds read low
# In short: as §2
# NIH3T3 = assay: as above; settings: Five cell lines viability, CellTiter-Glo ATP luminescence, 48-72 h; max response: active compounds read low
# In short: as §2
# HACAT [3] = assay: qHTS assay to identify novel small-molecules to repurpose for Merkel cell carcinoma treatment (AID 1296009); settings: MCC and control cell lines, CellTiter-Glo viability, 72 h; at 44.8 µM (top of the series) unless noted
# In short: (§3)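 Cell viability measured by CellTiter-Glo following 72 hr compound treatment at 37 degree celsius, with NPC and MIPE libraries tested in 8- and 11-point concentration series.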
# HEK293T = assay: as above; settings: MCC and control cell lines, CellTiter-Glo viability, 72 h; at 44.8 µM (top of the series)
# In short: as §3
# MCC-13 = assay: as above; settings: MCC and control cell lines, CellTiter-Glo viability, 72 h; series mostly up to 46 µM
# In short: as §3
# MKL-1 = assay: as above; settings: MCC and control cell lines, CellTiter-Glo viability, 72 h; series mostly up to 46 µM
# In short: as §3
# MKL-2 = assay: as above; settings: MCC and control cell lines, CellTiter-Glo viability, 72 h; series mostly up to 46 µM
# In short: as §3
# MCC-26 = assay: as above; settings: MCC and control cell lines, CellTiter-Glo viability, 72 h; series mostly up to 46 µM
# In short: as §3
# CRL-7250 [4] = assay: as above; settings: MCC and control cell lines, CellTiter-Glo viability, 72 h; series mostly up to 44.8 µM
# In short: as §3
# W2 = assay: qHTS profiling for inhibitors of Plasmodium falciparum proliferation (AID 504749); settings: P. falciparum in erythrocytes, SYBR Green DNA, 72 h; series mostly up to 28.7 µM
# In short: as §1
# Further: nearly all actives have a fitted effect of over 60% in size.
# Potency means the concentration at half of the fitted maximal effect.
smiles,measurement,setting,value
CC1NCCOC1c1ccccc1 (stereo not drawn),Potency,PC15,inactive
same,Potency,PC26,inactive
same,Potency,PC49,inactive
same,Potency,SC27B,inactive
same,Potency,TAB109,inactive
same,Potency,TAB113,inactive
same,Potency,TAB165,inactive
same,max response,CRL-7250 [1],1.98%
same,outcome,HEK293,inactive
same,outcome,HaCat [2],inactive
same,max response,KB-3-1,-11.6%
same,max response,NIH3T3,1.83%
same,outcome,HACAT [3],inactive
same,outcome,HEK293T,inactive
same,Potency,MCC-13,inactive
same,Potency,MKL-1,inactive
same,Potency,MKL-2,inactive
COC[C@H]1OC(=O)c2coc3c2[C@@]1(C)C1=C(C3=O)C2CCC(=O)[C@@]2(C)C[C@H]1OC(C)=O (stereo partly drawn),max response,CRL-7250 [1],-6.6%
same,max response,HEK293,-95.7% and 0.842%
same,max response,HaCat [2],-21.4%
same,outcome,HaCat [2],inactive
same,max response,KB-3-1,-5.47%
same,outcome,KB-3-1,inactive
same,outcome,HACAT [3],inactive
same,Potency,MCC-13,inactive
same,Potency,MCC-26,inactive
same,Potency,MKL-1,11.8 µM (active)
same,Potency,MKL-2,7.43 µM (active)
CN(C)CCN(C)CCc1ccc(Cl)c(Cl)c1,outcome,CRL-7250 [1],inactive
same,max response,HEK293,0.598%
same,max response,HaCat [2],-22.4%
same,max response,KB-3-1,0.794%
same,max response,NIH3T3,-6.27%
same,outcome,CRL-7250 [4],inactive
same,Potency,MCC-13,inactive
same,Potency,MCC-26,inactive
same,Potency,MKL-1,inactive
same,Potency,MKL-2,inactive
CNC(=O)c1ccc(N2C(=S)N(c3ccc(C#N)c(C(F)(F)F)c3)C(=O)C23CCC3)cc1F,outcome,CRL-7250 [1],inactive
same,max response,HEK293,-7.61%
same,outcome,HEK293,inactive
same,outcome,HaCat [2],inactive
same,max response,KB-3-1,0.285% and 2.98%
same,max response,NIH3T3,3.77% and -4.83%
same,outcome,CRL-7250 [4],inactive
same,outcome,HACAT [3],inactive
same,outcome,HEK293T,inactive
same,Potency,MCC-13,inactive
same,Potency,MCC-26,inactive
same,Potency,MKL-1,inactive
same,Potency,MKL-2,inactive
CC(C)=CC1C(C(=O)OCc2cccc(Oc3ccccc3)c2)C1(C)C (stereo not drawn),Potency,PC15,inactive
same,Potency,PC26,inactive
same,Potency,PC49,inactive
same,Potency,SC27B,inactive
same,Potency,TAB109,inactive
same,Potency,TAB113,inactive
same,Potency,TAB165,inactive
same,outcome,CRL-7250 [1],inactive
same,outcome,HEK293,inactive
same,max response,HaCat [2],2.03%
same,max response,KB-3-1,3.42%
same,outcome,NIH3T3,inactive
same,outcome,CRL-7250 [4],inactive
same,outcome,HEK293T,inactive
same,Potency,MCC-13,inactive
same,Potency,MCC-26,inactive
same,Potency,MKL-1,inactive
same,Potency,MKL-2,inactive
Cc1ccc(-c2nc3ccc(C)cn3c2CC(=O)N(C)C)cc1,Potency,PC15,inactive
same,Potency,PC49,inactive
same,Potency,SC27B,inactive
same,Potency,TAB109,inactive
same,Potency,TAB113,inactive
same,Potency,TAB165,inactive
same,Potency,W2,inactive
same,max response,CRL-7250 [1],3.97%
same,max response,HEK293,-21.2%
same,max response,HaCat [2],-0.388%
same,max response,KB-3-1,2.97%
same,max response,NIH3T3,-7.47%
same,Potency,MCC-13,inactive
same,Potency,MKL-1,inactive
same,Potency,MKL-2,inactive
C[C@H]1O[C@@H](O[C@H]2[C@@H](O)C[C@H](O[C@H]3[C@@H](O)C[C@H](O[C@H]4CC[C@@]5(C)[C@H](CC[C@@H]6[C@@H]5CC[C@]5(C)[C@@H](C7=CC(=O)OC7)CC[C@]65O)C4)O[C@@H]3C)O[C@@H]2C)C[C@H](O)[C@@H]1O,Potency,CRL-7250 [1],33.5 nM (active) and 48.5 nM (active)
same,Potency,HEK293,53.1 nM (active) and 61.1 nM (active)
same,Potency,HaCat [2],266 nM (active)
same,Potency,KB-3-1,73.1 nM (active) and 137 nM (active)
same,max response,NIH3T3,-6.15%
same,Potency,MCC-26,0.0422 µM (active)
same,Potency,MKL-1,0.0473 µM (active)
same,Potency,MKL-2,0.0237 µM (active)
Cn1cc(C2=C(c3cn(C4CCN(Cc5ccccn5)CC4)c4ccccc34)C(=O)NC2=O)c2ccccc21,max response,CRL-7250 [1],-3.19% and -9.47%
same,max response,HEK293,-3.71% and -0.888%
same,max response,HaCat [2],-7.11%
same,max response,KB-3-1,7.73% and 20.1%
same,outcome,NIH3T3,inactive
same,Potency,MCC-13,inactive
same,Potency,MCC-26,inactive
same,Potency,MKL-1,inactive
same,Potency,MKL-2,inactive
C[C@@H]1[C@@H](C(=O)C[C@H]2O[C@@H]3O[C@]4(C)CC[C@@H]5[C@H](C)CC[C@@H]([C@H]2C)[C@@]35OO4)O[C@@H]2O[C@]3(C)CC[C@H]4[C@H](C)CC[C@@H]1[C@@]24OO3,Potency,CRL-7250 [1],4.18 µM (active)
same,Potency,HEK293,0.332 µM (active)
same,Potency,HaCat [2],5260 nM (active)
same,Potency,MKL-1,14.8 µM (active)
same,Potency,MKL-2,0.662 µM (active)
CCC(=O)C(CC(C)N(C)C)(c1ccccc1)c1ccccc1 (stereo not drawn),max response,CRL-7250 [1],-4.65%
same,Potency,HEK293,30.9 µM (active)
same,outcome,HaCat [2],inactive
same,max response,KB-3-1,-25%
same,max response,NIH3T3,-1.89%
same,outcome,HACAT [3],inactive [at 92 µM]
same,Potency,MCC-13,inactive
same,Potency,MCC-26,inactive
CCN(CC)CCOC(=O)C(O)(c1ccccc1)c1ccccc1,Potency,PC15,inactive
same,Potency,PC26,inactive
same,Potency,PC49,inactive
same,Potency,SC27B,inactive
same,Potency,TAB109,inactive
same,Potency,TAB113,inactive
same,Potency,TAB165,inactive
same,max response,CRL-7250 [1],-0.239%
same,max response,HEK293,3.4%
same,max response,HaCat [2],-11%
same,max response,KB-3-1,-1.34%
same,outcome,NIH3T3,inactive
same,Potency,MCC-13,inactive
same,Potency,MCC-26,inactive
same,Potency,MKL-1,inactive
same,Potency,MKL-2,inactive
NCC(O)c1ccc(O)cc1 (stereo not drawn),Potency,PC15,inactive
same,Potency,PC26,inactive
same,Potency,PC49,inactive
same,Potency,SC27B,inactive
same,Potency,TAB109,inactive
same,Potency,TAB113,inactive
same,Potency,TAB165,inactive
same,max response,CRL-7250 [1],4.85%
same,max response,HEK293,4.81%
same,max response,HaCat [2],-2.74%
same,max response,KB-3-1,-4.37%
same,max response,NIH3T3,-5.72%
same,Potency,MCC-13,inactive
same,Potency,MKL-1,inactive
same,Potency,MKL-2,inactive
C[C@@H]1O[C@@H](O[C@H]2C[C@@H](O)[C@]3(CO)[C@H]4[C@H](O)C[C@]5(C)[C@@H](C6=CC(=O)OC6)CC[C@]5(O)[C@@H]4CC[C@]3(O)C2)[C@H](O)[C@H](O)[C@H]1O,Potency,CRL-7250 [1],29.6 nM (active) and 84.1 nM (active) and 89.3 nM (active)
same,Potency,HEK293,46.9 nM (active) and 94.4 nM (active) and 70.9 nM (active)
same,Potency,HaCat [2],266 nM (active) and 142 nM (active)
same,Potency,KB-3-1,52.6 nM (active) and 46.1 nM (active) and 112 nM (active)
same,outcome,NIH3T3,inactive
same,Potency,MKL-1,148 nM (active) and 119 nM (active)
same,Potency,MKL-2,0.118 µM (active)
C=C1CC[C@@]2(O)[C@H]3Cc4ccc(O)c5c4[C@@]2(CCN3CC2CC2)[C@H]1O5,Potency,PC15,inactive
same,Potency,PC26,inactive
same,Potency,PC49,inactive
same,Potency,SC27B,inactive
same,Potency,TAB109,inactive
same,Potency,TAB113,inactive
same,Potency,TAB165,inactive
same,Potency,W2,6.75 µM (active)
same,max response,CRL-7250 [1],2.77%
same,max response,HEK293,-5.09%
same,outcome,HaCat [2],inactive
same,max response,KB-3-1,3.52%
same,outcome,NIH3T3,inactive
same,outcome,HACAT [3],inactive
same,Potency,MCC-13,inactive
same,Potency,MCC-26,inactive
same,Potency,MKL-1,inactive
same,Potency,MKL-2,inactive
C[C@]12CC[C@H]3[C@@H](CCC4=CC(=O)CC[C@@H]43)[C@@H]1CC[C@@H]2OC(=O)CCc1ccccc1,max response,CRL-7250 [1],-4.34%
same,Potency,HEK293,23.7 µM (active)
same,max response,HaCat [2],1.58%
same,max response,NIH3T3,-2.8%
same,Potency,MCC-13,inactive
same,Potency,MCC-26,inactive
same,Potency,MKL-1,inactive
same,Potency,MKL-2,inactive
